# From PubChem
# An excerpt weighted towards active compounds, which were near 19% of everything screened.
# DT40 TDP1 no CPT – qHTS for Inhibitors of human tyrosyl-DNA phosphodiesterase 1 (TDP1): qHTS in cells in absence of CPT; DT40 Tdp1-/- hTDP1 cells, no CPT, ATP luminescence, 48 h; Potency, µM (titrated, usually from 46.2 µM), for inactives: at the top dose activity change, negative = growth inhibition, most hits filed as inhibitors; 15% of 420,000 active; also: nearly all actives have a fitted effect of over 55% in size
#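 Stably hTDP1-transfected Tdp1-null chicken DT40 cells were treated with library compounds minus camptothecin and grown for at least 48 hr at 37 °C, after which cellular ATP was quantified by luminescence.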
# HT1080 IDH1KD tx – HT-1080 IDH1 knockdown cell toxicity (counter line); HT-1080 IDH1 knockdown viability, ATP luminescence, 48 h; Potency, µM (doses to about 46.1 µM), without a hit: top-dose activity, negative = toxicity, most hits filed as cytotoxic; 2% of 360,000 active;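 also: 0% = DMSO wells and -100% = cell-free medium wells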
#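 In this qHTS, HT-1080 cells depleted of IDH1 are exposed for 48 h at 37 °C to compound titrations. Toxicity is scored from CellTiter-Glo luminescence, with DMSO as full viability and medium alone as none.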
# KB-V1 cytotox – kills drug-selected multidrug resistant KB-V1 cells; Potency, µM (doses to about 46.1 µM), most hits filed as cytotoxic; KB-V1 MDR cells viability, CellTiter-Glo, 72 h; 3.4% of 400,000 active; also: nearly all actives have a fitted effect of over 60% in size
#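 Cytotoxicity toward P-gp-expressing KB-V1 cells was determined as loss of CellTiter-Glo luminescence after 72 h at 37 degrees C. Compounds were tested in quantitative HTS format across a concentration range, with curves fitted to normalized data.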
# KB-3-1 cytotox – kills parental KB-3-1 adenocarcinoma cells; 1.4% of 400,000 active; AID 1347075; Potency, µM (titrated, usually from 46.1 µM), most hits filed as cytotoxic; KB-3-1 viability, CellTiter-Glo ATP luminescence, 72 h; also: nearly all actives have a fitted effect of over 60% in size
#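 Cytotoxicity measured as CellTiter-Glo luminescence after 72 h at 37 C. Compound titrations were pinned onto drug-naive KB-3-1 parental adenocarcinoma cells grown in DMEM with 10% FBS, and normalized data fitted to concentration-response curves.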
# HT1080-NT tox – kills 2HG-producing HT-1080-NT fibrosarcoma cells. Potency, µM (highest dose often 46.1 µM), for the others: at the top dose activity, negative = less viability, actives largely listed as cytotoxic. 1.6% of 360,000 active. HT-1080-NT fibrosarcoma viability, CellTiter-Glo ATP luminescence, 48 h. AID 686970;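 also: NT is the 2HG producing partner of a matched IDH1 knockdown line; 0% = DMSO-treated cells and -100% = media-only wells without cells; nearly all actives have a fitted effect of over 55% in size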
#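 Compounds were tested in concentration-response format on HT-1080-NT cells for 48 hours at 37 degrees C. Cell viability came from CellTiter-Glo luminescence; curves were classified by r2, response magnitude and activity.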
# TDP1 cell CPT – DT40-hTDP1 cell growth loss with CPT. 12% of 420,000 active. Potency, µM (titrated, usually from 46.2 µM), for inactives: at the top dose activity change, negative = growth inhibition, usual class: inhibitors. AID 686979. chicken DT40 Tdp1-/-;hTDP1 cells + 20 nM CPT, ATP luminescence, 48 h; also: nearly all actives have a fitted effect of over 55% in size
#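 Cell growth measured by CellTiter-Glo luminescence after a minimum 48 h, 37 C compound exposure with 20 nM CPT in Tdp1-knockout DT40 cells stably expressing hTDP1, seeded 400/well; qHTS titration format.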
# Active calls of the source: *; i = inactive; ? = inconclusive; / = no result given; ! = repeats disagree. Calls follow the shape of the dose curve; as a rule, active = well fitted curve in the direction sought with a large enough effect; inconclusive = small, poorly fitted or top-dose-only effect, or another doubt; inactive = no such curve, though single readings can be large; an effect the other way counts as inactive or inconclusive. Unless noted, % is scaled to controls: 0 for no effect and ±100 for the full control effect; potency is read from the fitted curve at half-maximal effect.
SMILES,DT40 TDP1 no CPT,HT1080 IDH1KD tx,KB-V1 cytotox,KB-3-1 cytotox,HT1080-NT tox,TDP1 cell CPT
Cc1cc(C)nc(/N=C(\N)Nc2ccc3c(c2)OCCO3)n1,?,?,i,?,-21%,21µM*
O=P(COCCCCCOCP(=O)(c1ccccc1)c1ccccc1)(c1ccccc1)c1ccccc1,18µM*,-11%,i,i,-11%,16µM*
CCCSc1nc2sc3c(c2c(=O)[nH]1)CCN(Cc1ccccc1)C3,21µM*,10%,i,i,-1%,?
Nc1cc(C(F)(F)F)ccc1-n1cccc1,-6%,-4%,i,i,11%,-4%
O=C1NCCN1CCNc1nc(NCC2CC2)nc2cc(-c3ccccc3)sc12,21µM*,?,i,i,?,?
COc1cc(C2Nc3ccccc3C(=O)N2Cc2ccccc2)ccc1OCc1ccccc1 (stereo not given),?,/,i,i,/,?
CC(=O)c1cccc(NC(=O)C(C)OC(=O)CN2C(=O)NC(C)(C)C2=O)c1 (stereo not given),-5%,-4%,i,i,15%,-10%
N#C/C(=C\c1ccc(OCc2ccccc2)cc1)C(=O)Nc1nc2c(s1)CCN(Cc1ccccc1)C2,21µM*,20%,?,?,13%,23µM*
COc1ccc(CCNC(=O)Cc2ccc(OCc3ccccc3)c(OC)c2[N+](=O)[O-])cc1OCc1ccccc1,8.2µM*,0%,2.6µM*,?,-1%,23µM*
CN(CC(=O)Nc1ccc2c(c1)OCO2)S(=O)(=O)c1cccs1,-2%,-18%,i,i,-7%,-2%
CCOC(=O)[C@]12CCC=C1N(Cc1ccccc1)C(=O)[C@H](CC(=O)NCc1ccc(C)o1)C2,-18%,-7%,?,i,-1%,-29%
NCCc1nc2cccnc2n1-c1ccccc1,-5%,/,i,i,/,-16%
COCCCn1c(SCc2nnc(-c3ccccc3)o2)nc2sc3c(c2c1=O)CCC3,?,12%,?,i,5%,?
O=C(NC(c1ccccc1)c1ccc2ccccc2n1)C1CCN(Cc2ccc(Cl)c(Cl)c2)CC1 (stereo not given),15µM*,?,?,?,?,?
CC(C)(C)c1ccc(COC(=O)Nc2ccc(F)cc2)cc1,-18%,1%,i,i,9%,-13%
CCN(C[C@H]1N[C@@](Cc2ccccc2)(C(=O)OC)[C@H]2C(=O)N(Cc3ccccc3)C(=O)[C@@H]12)S(=O)(=O)c1ccc(F)cc1,?,5%,i,i,9%,18µM*
Cc1ccccc1NC(=O)c1c(NC(=O)C(F)(F)F)sc2c1CCCCC2,2.9µM*,/,/,/,/,3.7µM*
Cc1ccc(NCc2cc3cc4c(cc3n(CC(=O)Nc3ccc(C)cc3)c2=O)OCCO4)cc1,8.2µM*,/,/,/,/,7.3µM*
NC(=O)c1c(NC(=O)c2ccccc2)sc2c1CCc1ccccc1-2,-29%,-25%,i,i,3%,-13%
CCN(CC)c1ccc(/C=N/Nc2nc3ccccc3[nH]2)c(O)c1,4.6µM*,6.5µM*,i,?,8.2µM*,4.6µM*
CCc1ccc(C2CC(=O)c3c([nH]c(C(=O)OC4CCC(C)CC4)c3C)C2)cc1 (stereo not given),?,/,i,i,/,4%
O=C(CSc1n[nH]c(-c2ccncc2)n1)Nc1ccccc1Cl,-16%,1%,i,i,0%,-2%
Cc1cc2oc(C(=O)NCC(c3ccco3)N3CCCC3)c(C)c2cc1C (stereo not given),21µM*,?,i,i,?,?
CCOC(=O)c1sc2nc(-c3ccccc3)ccc2c1N,1%,18%,i,i,26%,-7%
COc1cc(Cl)c(C)cc1NC(=O)c1cc(S(=O)(=O)N2CCCC2)ccc1F,5%,/,i,i,/,6%
SMILES,DT40 TDP1 no CPT,HT1080 IDH1KD tx,KB-V1 cytotox,KB-3-1 cytotox,HT1080-NT tox,TDP1 cell CPT
CN(Cc1ccccc1)C(=O)CSc1nc(-c2ccc(F)cc2)cc(C(F)(F)F)n1,15µM*,/,?,?,/,21µM*
COc1cc(OC)c(NS(=O)(=O)c2c(C(=O)N3CCCCC3)c(C)n(C)c2C)cc1Cl,1%,-1%,i,i,1%,1%
Cc1nc2ccccn2c1/C(O)=C1\C(=O)C(=O)N(CCN2CCOCC2)C1c1cccs1 (stereo not given),-7%,1%,i,i,11%,-4%
CC/C(=C\c1ccc(N(C)C)cc1)c1ccncc1,?,?,10µM*,21µM*,?,23µM*
Cc1cc(C)c2c(CC(=O)Nc3c(C(=O)Nc4ccc(Cl)cc4)oc4ccccc34)coc2c1,?,/,i,i,/,?
Cc1cccc(NC(=S)N(Cc2cccs2)Cc2cc3cc(C)ccc3[nH]c2=O)c1,21µM*,6%,i,i,12%,18µM*
O=C(CP(=O)(c1ccccc1)c1ccccc1)Nc1cccc(CP(=O)(c2ccccc2)c2ccccc2)c1,23µM*,?,i,i,?,?
COc1ccccc1CNC(=O)c1ccccc1OC,-20%,4%,?,i,12%,-21%
Cc1oc(-c2cccc(Cl)c2)nc1CN1CCC(C(=O)N2CCN(c3ccccc3F)CC2)CC1,18µM*,?,?,i,?,18µM*
CCOc1ccc(C(=O)C2CCN(CC(=O)Nc3ccccc3N3CCOCC3)CC2)cc1,18µM*,?,?,i,?,16µM*
COc1cc(NS(=O)(=O)c2ccc3[nH]c4c(c3c2)CCCC4)cc(OC)c1OC,0.58µM*,/,?,0.065µM*,/,0.92µM*
CCc1noc(C)c1C(=O)N(C)CC(=O)Nc1ccc(Br)cc1C,-23%,-1%,i,i,-3%,-3%
COc1ccc(-c2c(C)nn3c(N4CCOCC4)cc(C)nc23)cc1OC,1%,3%,i,i,-15%,2%
